Screens from PubChem BioAssay.
A selection: hits, their analogues and other compounds. The true share with any hit is near 2.2%.
Abeta rescue – compounds reversing amyloid beta toxicity in yeast; yeast expressing A-beta42, growth rescue, OD600, 48 h; response scale: 0% DMSO, 100% iron-clioquinol control; Potency, µM (doses to about 46.1 µM), hits mostly activators; 0.063% of 410,000 active; note: nearly all actives have a fitted effect of over 55% in size
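Yeast A-beta toxicity model in growth medium with pinned compounds, 48 h at 30 C; growth read as absorbance at 600 nm. Normalized to FeCl3/clioquinol equimolar mix (positive) and DMSO (negative).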
FUS suppressor – suppressors of FUS proteinopathy in yeast | S. cerevisiae FUS-expressing, growth rescue, OD600, 24 h | Potency, µM (highest dose often 76.6 µM), hits mostly activators | 0.24% of 390,000 active | AID 1347120; note: nearly all actives have a fitted effect of over 55% in size
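Galactose (2%) drives FUS expression in yeast precultured in raffinose; seeding density OD 0.005. Test compounds incubated 24hr at 30C and 99% humidity before absorbance at 600 nm was measured.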
aSyn rescue – rescues yeast growth from alpha-synuclein toxicity; Yeast expressing alpha-synuclein, growth rescue, BacTiter-Glo, 24 h; 0.14% of 370,000 active; Potency, µM (titrated, usually from 46.1 µM), most hits filed as activators; note: nearly all actives have a fitted effect of over 65% in size
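Rescue of yeast growth: cells expressing toxic alpha-synuclein, induced in galactose at OD600 0.02, incubated with compound 24 h at 30 C. ATP luminescence quantified growth; inhibitors of toxicity appear as activators.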
Mito fusion yeast – mitochondrial division inhibition or fusion activation. S. cerevisiae fusion-defective mutant growth rescue, CellTiterGlo 48 h. Potency, µM (top dose mostly 46.1 µM), most hits filed as activators. 0.23% of 320,000 active. AID 485298; note: nearly all actives have a fitted effect of over 45% in size
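S. cerevisiae fusion-defective temperature-sensitive mutants (e.g. fzo1-1, mgm1-5) grown 48 h at 37C in YPEG (ethanol/glycerol non-fermentable) medium with 23 nl compound per well; growth rescue read as CellTiterGlo luminescence.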
TDP43 rescue – inhibitors of TDP-43 toxicity in yeast; TDP-43 expressing yeast growth rescue, BacTiter-Glo, 24 h; Potency, µM (titrated, usually from 46.1 µM), most hits filed as activators; 1.8% of 410,000 active; note: nearly all actives have a fitted effect of over 50% in size
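Readout is BacTiter-Glo luminescence of cell growth, so inhibitors register as activators. TDP-43-expressing yeast at OD600=0.02 in galactose medium, after raffinose pregrowth to mid-log, were incubated with compound for 24 hr at 30 deg C.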
Hits are given with their value; i = inactive; ? = inconclusive; nt = no result shown; [ ] = another dose, or the depositor's remark. Calls come from the whole dose curve; as a rule, active = well fitted curve in the direction sought with a large enough effect; inconclusive = small, poorly fitted or top-dose-only effect, or another doubt; inactive = no such curve, though single readings can be large; an effect the other way counts as inactive or inconclusive.

SMILES | Abeta rescue | FUS suppressor | aSyn rescue | Mito fusion yeast | TDP43 rescue
O=C(N/N=C/C(Br)=C/c1ccccc1)NC1CCCCC1 | i | i | i | i | ?
O=C(CCC(=O)N1CCSc2ccccc21)Nc1ccc(Cl)cc1 | i | i | nt | nt | i
CCN(C(=O)C1CCCN(c2ncnc3c2nc2n3CCCCC2)C1)c1cccc(C)c1 (stereo not given) | i | i | nt | nt | 14.1µM
CCc1cccc(Nc2ncnc3onc(-c4ccc(F)cc4)c23)c1 | i | i | nt | nt | ?
Cc1cc(Cl)n2c(nc3ccccc32)c1C#N | i | i | i | i | 3.16µM
O=[N+]([O-])/C=C/c1cn(Cc2ccccc2)c2ccccc12 | i | i | i | i | 10µM
C=CCn1c(SCC(N)=O)nc2ccccc2c1=O | nt | nt | i | nt | nt
Cc1cc(C)c(C)c(S(=O)(=O)N2CCN(C(=S)NCC3CCCO3)CC2)c1C (stereo not given) | ? | ? | i | i | 22µM
COc1ccccc1C(=O)O/N=C(/c1ccncc1)c1ccc([N+](=O)[O-])cc1 | i | nt | i | i | 28.2µM
COc1ccccc1NC(=S)NC(=O)C1CC1 | i | nt | i | i | ?
COc1cc2c(cc1OC)/C(=C/c1ccc(Cl)cc1)C(=O)OC2 | i | i | i | ? | 22.4µM
CC(C)(C)OC(=O)NCCCC[C@H](NC(=O)c1nc[nH]c1C(=O)N[C@@H](CCCCNC(=O)OC(C)(C)C)C(=O)OC(C)(C)C)C(=O)OC(C)(C)C | i | ? | i | i | i
CSc1ccc(Cc2ccc(Cl)cc2Cl)nn1 | i | i | i | i | 11µM
CN(C)c1cc(N2CCOCC2)nc(C#N)n1 | nt | nt | i | nt | nt
Cc1ccc2nc(NCc3ccccc3)c(C=NCc3ccccc3)c(=O)n2c1 | i | i | i | 7.94µM | i
COc1ccccc1C(=O)NCCSc1c(C)[nH]c2ccccc12 | ? | i | nt | nt | 31.6µM
O=C(O)c1ccccc1-n1c2ccccc2c2ccccc21 | i | i | ? | i | 20µM
Cc1ccc(NC(=O)Cc2ccc(OC(F)F)cc2)c(S(=O)(=O)N2CCOCC2)c1 | nt | i | nt | nt | nt
COc1ccc(-n2c(SCC(=O)NN=Cc3c(O)ccc4ccccc34)nnc2-c2ccc(C(C)(C)C)cc2)cc1 | nt | i | nt | nt | nt
CCOC(=O)N1CCN(C(=O)C[C@@H]2C[C@@]3(C(=O)OCC)CCCC=C3N(Cc3ccc(Cl)cc3Cl)C2=O)CC1 | i | ? | i | nt | ?
CSc1ccccc1C(=O)NCCS(=O)(=O)N1CCN(c2ccc(F)cc2)CC1 | i | i | i | i | i
COc1ccc(N2CCN(C(=O)c3cc4c(=O)n(Cc5cccs5)ccc4nc3C)CC2)cc1 | i | i | nt | nt | i
CCN(Cc1ccccc1)c1ccc(/C=C(\C#N)c2ccccn2)cc1 | i | i | i | i | i
Fc1cc(Br)ccc1Nc1c2c(nc3nc(-c4cccs4)nn13)CCCC2 | i | i | nt | nt | 20µM
COc1ccc(N2CCN(C(c3ccc(C)cc3)c3nnnn3C(C)(C)C)CC2)cc1 (stereo not given) | nt | nt | i | nt | nt
SMILES | Abeta rescue | FUS suppressor | aSyn rescue | Mito fusion yeast | TDP43 rescue
Cc1cccc(Nc2ncnc3onc(-c4cccc(Cl)c4)c23)c1C | i | ? | i | i | 13µM
COc1ccc(-c2ccc(C(=O)NCc3ccncc3)c3occc23)c(C)c1 | i | i | i | nt | i
Cc1ccccc1N1CCN(CCN2C(=O)CC(=C3c4ccccc4-c4ccccc43)C2=O)CC1 | i | ? | i | nt | i
Cc1[nH]c2ccccc2c1SCCNC(=O)c1ccccc1F | 14.1µM | i | nt | nt | 14.1µM
Oc1ccccc1N1CCN(c2ncnc3scc(-c4ccc(F)cc4)c23)CC1 | i | ? | i | ? | 22µM
OC(c1ccccc1)(c1ccccc1)C1CCN(CCCNc2ccc(C(F)(F)F)cc2)CC1 | nt | i | nt | nt | nt
Cc1ccc(-c2csc(NC(=O)c3ccco3)n2)cc1C | i | i | i | i | i[1.82 µM]
Cc1ccc(C(=O)NNC(=O)C2CC2)cc1Br | i | i | i | i | i
CCCN(CC1CC1)C(=S)Nc1ccc(Oc2ccccc2)cc1 | i | nt | i | i | 20µM
CC(C(=O)Nc1cccc(C#N)c1)n1nc(-c2ccccc2)c2c(c1=O)CCCC2 (stereo not given) | i | ? | nt | nt | i
Cc1ccc(-c2csc(Nc3ccccn3)n2)cc1 | ? | i | i | i | 3.16µM
Fc1ccc(NCc2cccn2-c2nnc(N3CCOCC3)s2)cc1 | i | i | i | nt | i
COC(=O)c1ccn(CSc2cc(Cl)ccc2Cl)n1 | i | i | i | i | 13µM
COc1ccc(C=C(c2nc3ccccc3s2)c2nc3ccccc3s2)cc1O | i | ? | i | ? | ?
COC(=O)c1ccc2nc(-c3ccc(OC)c(OC)c3)c(Cc3ccc(C)cc3)n2c1 | i | i | i | nt | 22.4µM
COc1ccc(C(=O)OC(C)C(=O)NC(C)CCc2ccccc2)c(OC)c1 (stereo not given) | i | i | i | 11.2µM | i
Cc1cc(-c2ccc(C)c(S(=O)(=O)NCCc3ccccc3)c2)on1 | i | i | nt | nt | ?
COc1ccc(-c2cc(-c3nnc(SCC(=O)Nc4ccc(-c5nc6ccc(C)cc6s5)cc4)n3N)[nH]n2)cc1 | nt | i | nt | nt | nt
Cc1ccc(N2CC(NC(=O)C3CCCC3)CC2=O)cc1C (stereo not given) | i | i | nt | nt | i
O=[N+]([O-])c1ccc(-c2ccc(/C=N/O)o2)cc1 | i | i | i | i | ?
O/N=C/Cc1[nH]c2ccccc2c1-c1ccccc1 | i | i | i | i | 16µM
CCC(=O)OC1(C)C(=O)C=C2C=C(C3CC3)OC=C2C1=O (stereo not given) | i | i | i | nt | ?
COc1ccccc1NC(=O)Cc1coc2cc(C)ccc12 | i | i | i | i | 11µM
CCSc1nc(CC)c2c(c1C#N)CCCC2 | i | i | i | 8.9µM | i
Cc1ccc(Cc2c(-c3ccc(Cl)cc3)nc3ccc(Cl)cn23)cc1 | i | i | i | nt | 35µM
SMILES | Abeta rescue | FUS suppressor | aSyn rescue | Mito fusion yeast | TDP43 rescue
COc1cccc(N=C2SC(C(=O)Nc3ccc(F)cc3)CC(=O)N2C)c1 (stereo not given) | i | i | i | i | i
COc1ccc2c(c1)OC[C@H]1[C@H]2N2C(=O)c3cc(F)ccc3NC(=O)[C@@]2(C)[C@H]1c1ccccc1 | i | i | i | nt | 20µM
Clc1cccc(CNc2ccn3nc(-c4cccs4)cc3n2)c1 | ? | i | ? | nt | 18µM
COC(=O)c1sccc1NC(=O)Nc1ccc(C)c(C)c1 | i | i | i | i | 12.6µM
Cc1c(C(=S)Nc2ccccc2)cnn1-c1ccccc1 | i | nt | i | i | 16µM
CCCc1ccc(C(C)NC(=S)NC2CCCCC2)cc1 (stereo not given) | 11µM | i | i | i | i
Cc1ccc(C(=O)OC(C)C(=O)Nc2ccc(Cl)cn2)s1 (stereo not given) | i | i | i | i | 14.1µM
COc1cc(NC(=O)c2cnc(NCc3ccccc3)nc2C)cc(OC)c1OC | i | i | i | i | i
N#CCC[C@@H]1CC[C@]2(CCCN(C(=O)c3ccc4ccccc4n3)C2)O1 | nt | i | nt | nt | nt
